For 13 compounds, growth results are on record in PubChem BioAssay (NCI).

Several values for one entry are separate records, joined by “and”; a condition that tells them apart may be missing. Identical values can stand only once. About 83,000 compounds went through this panel and 20% of them were active in at least one assay; those are over-represented in the sample as a whole.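 Growth was measured after 48 h exposure to one concentration of compound in 96-well plates. Values under 10 count as active.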 Values without a mark were called inactive. Activity calls are given as the source filed them.

Common to all, as to assay: NCI-60 one-dose screen, 48 h (100 = growth as untreated, 0 = no growth, -100 = all killed)
Holding throughout (details): 10 µM unless noted

The subject of assay [1] is DU-145 prostate.
Assay [2] relates to K-562 leukemia.
Assay [3] deals with MALME-3M melanoma.
Assay [4] has as its system MDA-MB-231 breast.
In assay [5] the test system is RXF 393 renal.
In assay [6] the test system is SF-268 CNS.
Assay [7] has as its system SF-295 CNS.
Assay [8] concerns SF-539 CNS.
Assay [9] concerns UACC-257 melanoma.
Assay [10] has as its system M14 melanoma.

In the case of `CC/C(=C(/c1ccc(Cl)cc1)c1ccc(OCCN2CCOCC2)cc1)c1ccccc1`, the growth in assay [1] is 98.4%; in assay [2], 63.7%; in assay [3], 104%; in assay [4] it was 95.5%; in assay [5] it was 107%; in [6], 90.5%. Moreover, the growth was 97.1% in [7], 104% in [8], 98.8% in [9] and 99.5% in assay [10].
With `C=CCNC(=O)Cc1c(-c2ccc(OC)cc2)oc2c(OC)c3c(c(OC)c12)OCO3`, the growth in [1] was 104%; in assay [2], 102%; in assay [3], 106%; in assay [4] it was 91.1%; in [5] it was 90.8%; in assay [6], 96.2%. Also, the growth in assay [7] is 106%; in [8], 103%; in assay [9] it was 105%; in assay [10], 101%.
In the case of `COc1ccccc1/C=C1\COc2ccc(O)cc2C1=O`, the growth is 96.4% in assay [1]; 6.88% (active) in assay [2]; 79.9% in assay [3]; 121% in assay [4]; 92.1% in assay [5]; 83.9% in assay [6]. Further, the growth in assay [7] is 104%; in assay [8], 92.5%; in assay [9], 95.2%; in assay [10], 77.8%.
Regarding `CN(C)CCN1C(=O)c2c(c3c4ccccc4n4c3c3c2c2ccccc2n3C2CC(O)C(O)C4(C)O2)C1=O` (stereo not given), the growth is 16.9% in assay [1]; 11.4% in [2]; 23.5% in assay [3]; 58.4% in assay [4]; 29.9% in assay [5]; 35.2% in [6]. Also, the growth in [7] was 8.95% (active); in assay [8], 24.3%; in assay [9], 34.7%; in assay [10], 23.9%.
Take `Nc1nc(Cl)nc2c1ncn2C1OC(CO)C(O)C1O` (stereo not given): the growth in [1] is 64.8% and 44.9%; in [2], 67%; in assay [3], 74.7% and 76.4%; in assay [4], 71.1% and 90.7%; in [5] it was 123% and 118%; in [6] it was 57.6% and 63.4%. Also, the growth was 102% and 103% in assay [7]; 91.7% and 111% in [8]; 99.1% and 85.9% in [9]; -14% (active) and 4.59% (active) in assay [10].
Regarding `CCN(CC)CCCN1C(=O)c2c(c(C)c3c(oc4cc(OC)ccc43)c2C)C1=O`, the growth in assay [1] is 112%; in assay [2], -31.5% (active); in assay [3] it was 85.3%; in assay [4], 96%; in assay [5] it was 73%; in assay [6], 101%. Also, the growth in assay [7] is 100%; in [8] it was 95.5%; in [9], 114%; in [10] it was 108%.
For the compound `CCc1c2c(nc3ccc(OCc4ccc(B5OC(C)(C)C(C)(C)O5)cc4)cc13)-c1cc3c(c(=O)n1C2)COC(=O)[C@]3(O)CC`, the growth in [1] was 3.05% (active); in assay [2], 19.8%; in [3], -6.1% (active); in [4] it was 34.2%; in assay [5], -25.7% (active); in assay [6] it was 5.96% (active). In addition, the growth in assay [7] is 5.44% (active); in [8], -35.6% (active); in [9], -9.18% (active); in [10], 2.91% (active).
Regarding `Nc1nc(Nc2ccc(F)cc2)nn1C(=O)c1cc(Cl)ccc1Cl`, the growth in assay [1] is 78.8%; in assay [2] it was 97.4%; in assay [3], 108%; in assay [4], 88.2%; in assay [5], 21.8%; in assay [6] it was 74.9%. Also, the growth is 94.3% in assay [7], 72.8% in assay [8], 106% in [9] and 86.8% in assay [10].
On to `N=c1ccccn1CCO`, for which the growth in assay [1] was 125%; in assay [2], 108%; in assay [3] it was 111%; in assay [4], 95%; in assay [5] it was 114%; in [6], 110%. Also, the growth was 124% in assay [7], 107% in assay [8], 105% in assay [9] and 102% in [10].
On to `N#CSc1c[nH]c2ccc(/C=C/C(=O)/C=C(/C=C/c3ccc4[nH]cc(SC#N)c4c3)OB(F)F)cc12`, for which the growth in assay [1] is 1.62% (active); in assay [2] it was -27.2% (active); in assay [3] it was -32.6% (active); in assay [4], -35.9% (active); in assay [5], -64.4% (active); in assay [6] it was 2.42% (active). For the same compound, the growth in assay [7] is 35.7%; in assay [8], -13.2% (active); in assay [9] it was -29.8% (active); in assay [10], -39.9% (active).
Regarding `N=C(N)SCc1c2ccccc2c(CSC(=N)N)c2ccccc12`, the growth in assay [1] was 63.9%; in assay [2], 35.3%; in assay [3], 71.3%; in assay [4], 103%; in assay [5] it was 99.7%; in assay [6] it was 55.5%. Besides, the growth in [7] was 66.7%; in [8] it was 84%; in assay [9] it was 119%; in [10], 68.4%.
Take `CCN1C(=O)/C(=c2\sc3n(c2=O)C2C(NN=3)N(CC)C(=O)N2CC)c2ccccc21` (stereo not given): the growth in assay [1] was 7% (active); in assay [2], 7.63% (active); in [3], 49.5%; in [4], 23.9%; in [5], -7.21% (active); in assay [6], 61.7%. The growth in assay [7] is 9.43% (active); in assay [8] it was -20.9% (active); in assay [9], 96.5%; in [10], 46.2%.
Turning to `C=C(c1ccc(C(=O)O)cc1)c1cc2c(cc1C)C(C)(C)CCC2(C)C`, the growth in assay [1] was 94.4% and 92.3%; in assay [2], 53.4% and 58.5%; in assay [3], 64.9%; in assay [4], 69.6% and 68.2%; in assay [5] it was 94.9% and 105%; in [6], 90.2% and 75.4%. For the same compound, the growth is 38.5% and 48.8% in assay [7]; 82.1% and 80.5% in assay [8]; 94.9% and 90.3% in assay [9]; 87% and 75.5% in [10].
